In PubChem BioAssay (NCI) one finds growth data, which are given here for 7 compounds.

The panel holds about 83,000 compounds, 20% with a hit somewhere; the sample as a whole holds those more often.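 Results are percent growth after 48 hours of single-concentration exposure. 100 means growth as in untreated cells, lower positive values show inhibition; negative values down to -100 show cell death.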 A number with no mark means an inactive call. The source made the active and inactive calls. The calls were made as follows: active = growth percent below 10; inactive = the rest.

Common to all, as to assay: NCI-60 one-dose screen, 48 h (100 = growth as untreated, 0 = no growth, -100 = all killed)
Holding throughout (conditions): 10 µM unless noted

The subject of assay [1] is DU-145 prostate.
Assay [2] deals with K-562 leukemia.
In assay [3] the test system is MALME-3M melanoma.
For assay [4], the system named is MDA-MB-231 breast.
In assay [5] the test system is RXF 393 renal.
In assay [6] the test system is SF-268 CNS.
Assay [7] relates to SF-295 CNS.
Assay [8] relates to SF-539 CNS.
The test system of assay [9] is UACC-257 melanoma.
The subject of assay [10] is M14 melanoma.
Assay [11] concerns HCT-15 colon.
In assay [12] the test system is HT29 colon.
Assay [13] has as its system SNB-75 CNS.
The test system of assay [14] is SNB-19 CNS.
The test system of assay [15] is U251 CNS.
Assay [16] deals with PC-3 prostate.
Assay [17] concerns SK-MEL-5 melanoma.
In assay [18] the test system is UACC-62 melanoma.
The test system of assay [19] is LOX IMVI melanoma.
Assay [20] has as its system SK-MEL-28 melanoma.

As for `Clc1ccc(Nc2ncnc3c2sc2ncccc23)c(Cl)c1`, the growth was 20.1% in [1]; 43.4% in assay [2]; 58.2% in assay [3]; 61.1% in [4]; 34% in assay [5]; 18.4% in assay [6]. The growth in [7] was 17.9%; in [8] it was 6.17% (active); in assay [9] it was 39.3%; in [10], -25.6% (active); in [11] it was 47.7%; in assay [12] it was 39.4%. The growth in assay [13] was 42.3%; in [14], 27.4%; in assay [15] it was 27%; in [16], 49.5%; in assay [17] it was 28%; in assay [18], 12.7%. Further, the growth in [19] is 4.08% (active); in assay [20] it was 65.9%.

Take `COc1cc(-c2csc(NC(=O)Nc3cccc(C(F)(F)F)c3)n2)cc(OC)c1OC`: the growth in [1] is 55.9%; in assay [2] it was 31.6%; in assay [3], 88.3%; in assay [4], 63.8%; in [5], 71.4%; in [6] it was 65%. In addition, the growth in assay [7] is 21.7%; in assay [8], 67.1%; in [9], 83.2%; in assay [10] it was 47.8%; in [11] it was 30.9%; in assay [12] it was 62.6%. Also, the growth in assay [13] was 62.4%; in assay [14] it was 46.1%; in assay [15], 34.1%; in [16], 18.6%; in [17], 28.7%; in [18], 40%. The values for the growth in assay [19] and in [20] were 62.3% and 72.8%, respectively.

As to `Cc1ccc2cc3c(NC(=O)c4cccnc4)nn(C)c3nc2c1`, the growth in assay [1] was 100%; in assay [2], 85.8%; in assay [3], 99.1%; in assay [4], 83.8%; in assay [5] it was 89.3%; in assay [6] it was 97.3%. Also, the growth in assay [7] is 101%; in [8], 97.1%; in assay [9], 99.3%; in assay [10], 93.3%; in assay [11], 91.6%; in assay [12] it was 75.8%. Besides, the growth is 73.8% in [13]; 82.6% in assay [14]; 85.2% in [15]; 62.5% in assay [16]; 83.1% in assay [17]; 88.7% in assay [18]. In addition, the growth in [19] was 92.4%; in [20], 96%.

Consider `O=C(O)Cn1ccc2ccccc21`, for which the growth in [1] was 119%; in assay [2] it was 93.4%; in [3], 96.7%; in assay [4], 88.8%; in [5], 114%; in assay [6], 115%. Further, the growth is 113% in assay [7]; 92.8% in [8]; 113% in assay [9]; 93.2% in assay [10]; 111% in [11]; 106% in assay [12]. For the same compound, the growth was 91.1% in assay [13]; 98.9% in assay [14]; 108% in assay [15]; 101% in assay [16]; 98.7% in assay [17]; 104% in assay [18]. Moreover, the values for the growth in assay [19] and in assay [20] were 91.8% and 134%, respectively.

In the case of `CCOC(=O)C(=CNc1ccccc1Cl)C(=O)OCC`, the growth in [1] is 107%; in assay [2], 54.3%; in assay [3] it was 140%; in [4], 104%; in assay [5] it was 100%; in assay [6], 94.3%. Further, the growth was 89.9% in assay [7]; 102% in assay [8]; 103% in assay [9]; 113% in assay [10]; 88.2% in [11]; 89.1% in assay [12]. Moreover, the growth was 108% in [13]; 97.1% in assay [14]; 94.5% in assay [15]; 95.8% in [16]; 77.1% in assay [17]; 72.4% in assay [18]. Moreover, the growth in [19] was 95.8%; in assay [20] it was 116%.

In the case of `ClCc1cccc(CSc2ncnc3c2ncn3Cc2cccc(CCl)c2)c1`, the growth is 50.4% in [1]; 14.2% in [2]; 41.7% in assay [3]; 12% in [4]; -20.2% (active) in assay [5]; 17% in assay [6]. Further, the growth in [7] is 92%; in assay [8], 58.2%; in assay [9] it was 42.5%; in [10], -71.8% (active); in assay [11], 20.7%; in assay [12], 13.2%. Besides, the growth was -13.8% (active) in assay [13]; 45.6% in assay [14]; -69.8% (active) in [15]; 49.8% in [16]; 20.2% in [17]; 6.23% (active) in assay [18]. Also, the figures for the growth in assay [19] and in assay [20] were -8.54% (active) and 27.4%, respectively.

As for `Cc1ccc(NC(=O)c2[nH]c(SCCN(C)C)nc2-c2ccc(F)cc2)cc1C#Cc1cnc2cccnn12`, the growth in [1] was -19% (active); in assay [2], -37.3% (active); in assay [3], -9.58% (active); in assay [4], -7.2% (active); in [5] it was -61.6% (active); in [6] it was -23.4% (active). The growth in assay [7] was 93.1%; in [8], -84.4% (active); in assay [9], 12.7%; in [10], -75.1% (active); in assay [11], -19.6% (active); in [12] it was -14.9% (active). Also, the growth is -59.7% (active) in assay [13]; 21.4% in assay [14]; -58.8% (active) in [15]; 34% in [16]; 45.5% in assay [17]; 35.8% in assay [18]. For the same compound, the figures for the growth in assay [19] and in assay [20] were -49.2% (active) and -72.4% (active), respectively.
